Measurements as given in PubChem BioAssay (NCI).
This is part of a sample that, as a whole, favours compounds with a hit. Of some 83,000 tested, about 20% had one in any assay.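 Activity criterion: percent growth below 10, measured after cells in 96-well plates were exposed to a single compound concentration for 48 hours.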 Unmarked numbers belong to inactive results. Active and inactive are the calls of the source.

Tests used:
Assay in all cases: NCI-60 one-dose screen, 48 h (100 = growth as untreated, 0 = no growth, -100 = all killed)
[1] = system: SK-MEL-2 melanoma; conditions: 10 µM unless noted
[2] = system: SN12C renal; conditions: 10 µM unless noted
[3] = system: UO-31 renal; conditions: 10 µM unless noted
[4] = system: TK-10 renal; conditions: 10 µM unless noted
[5] = system: ACHN renal; conditions: 10 µM unless noted
[6] = system: CAKI-1 renal; conditions: 10 µM unless noted
[7] = system: A498 renal; conditions: 10 µM unless noted
[8] = system: MOLT-4 leukemia; conditions: 10 µM unless noted
[9] = system: RPMI-8226 leukemia; conditions: 10 µM unless noted
[10] = system: OVCAR-8 ovarian; conditions: 10 µM unless noted
[11] = system: OVCAR-5 ovarian; conditions: 10 µM unless noted
[12] = system: OVCAR-4 ovarian; conditions: 10 µM unless noted
[13] = system: SK-OV-3 ovarian; conditions: 10 µM unless noted
[14] = system: IGROV1 ovarian; conditions: 10 µM unless noted
[15] = system: OVCAR-3 ovarian; conditions: 10 µM unless noted
[16] = system: HS 578T breast; conditions: 10 µM unless noted
[17] = system: NCI/ADR-RES ovarian; conditions: 10 µM unless noted
[18] = system: CCRF-CEM leukemia; conditions: 10 µM
[19] = system: SR leukemia; conditions: 10 µM unless noted

Structure (SMILES)	growth [1]	growth [2]	growth [3]	growth [4]	growth [5]	growth [6]	growth [7]	growth [8]	growth [9]	growth [10]	growth [11]	growth [12]	growth [13]	growth [14]	growth [15]	growth [16]	growth [17]	growth [18]	growth [19]
O=C(CCl)c1ccc2c(c1)CCCC2	80.3%	96.5%	91.2%	86.7%	98.4%	74.9%	101%	68.6%	84.6%	95.6%	107%	107%	110%	89.2%	114%	94.7%	108%		
CCOC(=O)C1C(=O)C(=O)N(C(C)C)C1C(=O)OCC (configuration not stated)	113%	94.4%	86.2%	99.1%	94.3%	105%		122%	106%	91.4%	92.9%	106%	109%	110%	108%	96.5%	106%	110%	
CCOC(=O)c1csc(-c2ccc(COC(=O)c3ccccc3)o2)n1	107%	96.1%	83.5%	107%	95%	81.2%	112%	4.16% (active)	111%	111%	102%	116%	107%	103%	116%	111%	109%		
C/C(=C\c1ccc2ccccc2c1)[N+](=O)[O-]	4.49% (active)	89.6%	-80.1% (active)		-74.1% (active)	-79.2% (active)	103%	-1.16% (active)	-33.9% (active)	11.7%	82.6%	87.6%	99.4%	-20% (active)	-76.6% (active)		88.4%	-25.4% (active)	4.41% (active)
COc1ccc(-c2nc(N)n(C(=S)Nc3ccccc3)n2)cc1	101%	100%	74.2%	113%	97.9%			98.5%	99%	97.8%	111%	109%	94.7%	99.4%	103%	87.2%	102%	98.7%	90.8%
CCCCCCCCCCCCCCCCCC(=O)Nc1ccc(O)cc1	83.1%	75.7%	52.5%	85.3%	104%	95.1%	109%	26.7%	77.8%	91.3%	117%	104%	98.8%	105%	103%	104%	95.4%		
CCCCCCCCCCCCOC(=O)/C=C\C(=O)NC(N)=O	50.7%	84.3%	93%		88.4%	90.3%	101%	45.1%	4% (active)	70.6%	108%	86%	97.8%	73%	92.4%	86%	88.4%		3.65% (active)
CC(=O)Nc1ccc(S(=O)(=O)Cl)cc1	111%	94.5%	97.2%	100%	113%		101%	104%	100%	113%	109%	110%	106%	116%	112%		116%	90.9%	86.8%
CNCCCNCCCCNCCCN1C(=O)c2ccc3c4c(ccc(c24)C1=O)C(=O)N(CCCNCc1ccccc1OC)C3=O	14%	24.6%	16.8%		26%	28.6%	45.1%	24.9%	15%	41.9%	55.9%	-10.8% (active)	54.4%	12.7%	6.09% (active)	12.5%	43.4%	45.8%	12%
CCCCCCCCC(=O)Nc1ccc(O)cc1	93%	94.3%	61.9%	87.1%	79.2%	93.9%	102%	57.9%	82.3%	95%	106%	95.3%	100%	93.7%	102%	103%	82.9%		
CCCCN(CCCC)CCCNc1c2c(nc3ccc(Cl)cc13)CCCC2	101%	93.2%	72.7%	86.3%	102%			94.9%	102%	102%	84%	84.7%	105%	79.5%	88.9%	104%	94.4%	98.1%	75.8%
NC(CSC(c1ccccc1)(c1ccccc1)c1ccccc1)C(=O)NCC(=O)O (configuration not stated)	38.3%	70.7%	84.4%	98.8%	88.4%		65%	83.7%	49.3%	70.7%	94.7%	100%	35%	72.6%	98%		108%	53.5%	34.1%
NNC(=S)N1N=C(c2cc3ccccc3o2)CC1c1c[nH]c2ccccc12 (configuration not stated)	60.1%	56.9%	24%	80.1%	24%		90.2%	10.2%	28%	38.8%	80.4%	28.6%	86.2%	35.3%	20%	63.8%	30.7%	7.46% (active)	27.2%
COc1ccc(/C=C2\SC(=O)N(Cc3cc(=O)oc4ccc(OC)cc34)C2=O)cc1	99.9%	90.7%	70.6%	97.8%	92.7%		93.5%	85.1%	64.1%	95.4%	100%	63.6%	96.6%	98.1%	84.6%	103%	95.7%	77.2%	69.6%
CCCCS(=O)(=O)c1cc(Nc2ccc(O)c3c2C(=O)c2ccccc2C3=O)ccc1C	92.5%	71.5%	54.8%	116%	92.2%		126%	61.2%	80.9%	86.6%	78.5%	78.9%	87.8%	81.8%	46.4%		82.2%	59.7%	58.6%
N#CCc1ncc(-c2ccc(C(F)(F)F)cc2)c(NC2CCCCCC2)n1	-22.1% [100 µM] (active)	30.4% [100 µM]	29.8% [100 µM]	61.2% [100 µM]	18.4% [100 µM]		1.91% [100 µM] (active)	-4.66% [100 µM] (active)	-32% [100 µM] (active)	26% [100 µM]	50.2% [100 µM]	42.5% [100 µM]	74.9% [100 µM]	44.9% [100 µM]	-19% [100 µM] (active)	52.7% [100 µM]	28.3% [100 µM]		-23.8% [100 µM] (active)
O=CN/N=C/c1ccc(Cl)c([N+](=O)[O-])c1	41.1%	21.2%	80.1%		44.2%	41.1%	56%	20.6%	15.6%	18.1%	31%	49.6%	46.9%	16.9%	18.1%		107%	15.3%	
CCOc1ccccc1/C=N\N=C(N/N=C/c1ccccc1OCC)N/N=C/c1ccccc1OCC	4.07% (active)	15.4%	-8.3% (active)	27.8%	9.67% (active)			27.7%	18.8%	18.4%	13.9%	7.81% (active)	2.98% (active)	21%	-19.7% (active)		6.36% (active)	16.7%	15.7%
